Calls of active or inactive are those of the source.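 Rule for the calls, unless noted: active = visually confirmed hit in the image check and inhibition above 20%; inconclusive = visually confirmed hit but inhibition not above 20%; inactive = no visual hit in the image check.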
Columns and labels:
[1] = inhibitors of TNFa-induced NFkB p65 translocation, primary screen, imaging, HUVEC, MLSMR starter and 10KST1 sets (AID 438;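 active = inhibition above 20% together with a positive visual image hit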;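 note: compound added about 3h40 before a 20 min TNFalpha stimulation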;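 for inhibition: signal is the nuclear over cytoplasmic p65 intensity ratio per well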); settings: HUVEC TNFa-induced p65 nuclear translocation; cell count: measured here: nuclei count (cytotoxicity indicator), at 2.08 µM; inhibition: at 2 µM, stronger effect = higher value, 0% TNFa-plus-vehicle, 100% no-TNFa wells
[2] = reduction of polyQ htt aggregates in cells – imaging, exon1htt(103Q)mCFP cells, high-content imaging, primary screen (AID 483;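 active = visual image review flags a hit and inhibition of aggregation exceeds 20%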;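 note: compound exposure lasted 3 days before fixation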;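 for nuclei count: percent of the per-plate median nuclei count of sample wells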); settings: exon1htt(103Q)mCFP cell line, aggregate imaging, at 2 µM; inhibition of aggregation: stronger effect = higher value; nuclei count: measured here: cell count, toxicity
[3] = endothelial E-selectin expression blockers – imaging, HUVEC, immunofluorescence, MLSMR starter and 10KST1 sets, primary screen (AID 487); settings: HUVEC TNFalpha-induced E-selectin immunofluorescence imaging, at 2 µM; inhibition: stronger effect = higher value; nuclei count: measured here: cell number, toxicity;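 for inhibition: signal is fraction of cell area covered by stained E-selectin grains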;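 for nuclei count: 100% = median nuclei count of all wells on the same plate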
[4] = target: Voltage-gated potassium channel subunit beta-2 (Rattus norvegicus) (UniProt P62483); test: inhibitors of rat Kvbeta2 reductase activity – biochemical, NADPH fluorescence, primary screen (AID 622;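 active = fluorescence slope higher than the sample average by over 3 SD, cut at about -0.22 in these data, passing the limit was not always enough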;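 note: slope of raw intensity against log time taken from 70 to 1610 s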); settings: recombinant KvBeta, 4-cyanobenzaldehyde reduction, at 10 µM, stronger effect = higher value
[5] = target: Voltage-gated potassium channel subunit beta-2 (Rattus norvegicus) (UniProt P62483); test: enhancers of rat Kvbeta2 NADPH turnover – biochemical, NADPH fluorescence, primary screen (AID 623;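 active = NADPH fluorescence slope more negative than the mean of all samples by about 3 SD, 99.7% confidence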;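 note: fluorescence intensity change per second fitted from 20 to 320 s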); settings: Recombinant KvBeta, NADPH fluorescence decrease slope, 10 min; at 10 µM; stronger effect = lower value
[6] = target: Alpha-2C adrenergic receptor (Homo sapiens) (UniProt P18825); test: compounds altering alpha2C-coupled GIRK flux – cell-based, HEK293 alpha2C/GIRK1/2, thallium flux, primary screen (AID 624;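 active = fluorescence slope after compound addition differing from the mean of all screened samples at 99.7% confidence, in either direction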;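 note: slope of fluorescence ratio to pre-addition baseline per second over 15 to 24 s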); settings: thallium flux BTC fluorescence, at 10 µM, actives lie on both sides
[7] = blockers of RIG-like receptor reporter activation – cell-based, Sendai virus stimulus, luciferase, 10K MLSCN set, TLR/RLR signaling modifier project, primary screen (AID 602276;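 active = inhibition at or above 50% at 10 µM; inactive = inhibition below 50%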;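 note: firefly luciferase from ISG56 promoter only with Renilla not read in this screen; 0% = Sendai virus plus DMSO and 100% = medium plus DMSO without virus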); settings: HEK293 RL24 IRF3 luciferase reporter, at 10 µM, stronger effect = higher value
[8] = TLR3 IRF3 reporter activation blockers – cell-based, poly I:C stimulus, luciferase, 10K MLSCN set, primary screen (AID 602277;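 active = inhibition of the reporter signal at or above 50%; inactive = inhibition below 50%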); settings: HEK293-TLR3 RL24 IRF3 luciferase reporter, at 10 µM, stronger effect = higher value

Voltage-gated potassium channel subunit beta-2 (Rattus norvegicus), sequence (P62483 whole entry, looked up): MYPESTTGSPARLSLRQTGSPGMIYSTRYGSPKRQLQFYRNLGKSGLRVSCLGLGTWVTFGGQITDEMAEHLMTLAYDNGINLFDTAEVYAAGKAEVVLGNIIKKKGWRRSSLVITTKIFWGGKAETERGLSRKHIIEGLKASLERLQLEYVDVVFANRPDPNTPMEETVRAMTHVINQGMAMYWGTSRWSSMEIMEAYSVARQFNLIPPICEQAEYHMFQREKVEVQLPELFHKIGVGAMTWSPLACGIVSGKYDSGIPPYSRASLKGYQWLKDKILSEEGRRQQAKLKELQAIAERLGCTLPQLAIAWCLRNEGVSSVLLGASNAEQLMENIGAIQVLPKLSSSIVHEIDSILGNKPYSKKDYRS
Alpha-2C adrenergic receptor (Homo sapiens), sequence (P18825 whole entry, looked up): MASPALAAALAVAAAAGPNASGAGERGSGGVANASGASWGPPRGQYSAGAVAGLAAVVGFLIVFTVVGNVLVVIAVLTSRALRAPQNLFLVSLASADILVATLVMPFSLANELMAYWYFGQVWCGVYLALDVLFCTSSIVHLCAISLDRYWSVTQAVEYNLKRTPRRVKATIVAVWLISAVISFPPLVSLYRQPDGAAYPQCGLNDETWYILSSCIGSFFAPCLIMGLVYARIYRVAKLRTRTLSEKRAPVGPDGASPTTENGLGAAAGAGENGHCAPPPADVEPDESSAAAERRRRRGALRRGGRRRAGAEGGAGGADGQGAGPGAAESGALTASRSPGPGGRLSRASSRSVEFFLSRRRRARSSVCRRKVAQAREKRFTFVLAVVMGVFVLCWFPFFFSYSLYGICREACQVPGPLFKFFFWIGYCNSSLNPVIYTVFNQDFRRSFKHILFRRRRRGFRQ

SMILES	cell count [1]	inhibition [1]	inhibition of aggregation [2]	nuclei count [2] [%]	inhibition [3]	nuclei count [3] [%]	fluorescence slope [4]	NADPH fluorescence slope [5]	slope [6]	inhibition [7]	inhibition [8]
COc1ccccc1N1CCN(c2cc(=O)n(Cc3ccc(F)cc3)c(=O)[nH]2)CC1	503	-2.8% (inactive)	2% (inactive)	44	11.7% (inactive)	106	-0.569 (inactive)	-3.7e-05 (inactive)	0.00657 (inactive)	17.1% (inactive)	29.3% (inactive)
CCOC(=O)C1=C(C)N(C)C(=O)NC1c1cccc(O)c1 (stereo unspecified)	421	6.4% (inactive)	-6.7% (inactive)	99.3	-43.5% (inactive)	124	-0.259 (inactive)	-1.3e-05 (inactive)	0.00604 (inactive)	9.66% (inactive)	17.5% (inactive)
Cc1ccc(N2C(=O)c3ccccc3C2O)nc1 (stereo unspecified)	627	0.8% (inactive)	-27.7% (inactive)	117	-15.9% (inactive)	117	-0.587 (inactive)	-2.2e-05 (inactive)	0.00652 (inactive)	48.3% (inactive)	41.4% (inactive)
CCOc1ccc(C2C(C#N)=C(N)Oc3cc(C)n(CCN(C)C)c(=O)c32)cc1OCC (stereo unspecified)	587	-7.4% (inactive)	1.7% (inactive)	98.3	11.8% (inactive)	93.1	-0.588 (inactive)	-4.4e-05 (inactive)	0.00685 (inactive)	14.3% (inactive)	38.2% (inactive)
Cc1cc(C(=O)NCc2cccnc2)no1	337	4.2% (inactive)	6.9% (inactive)	105	7.8% (inactive)	102	-0.5 (inactive)	-8.2e-06 (inactive)	0.00709 (inactive)	11.1% (inactive)	14.3% (inactive)
Cc1cc(=O)oc2c1ccc1oc(/C(=N/O)c3ccccc3)c(C)c12	456	-19% (inactive)	34.1% (inactive)	77.6	1.5% (inactive)	110	-0.357 (inactive)	-3.7e-05 (inactive)	0.00542 (inactive)	7.72% (inactive)	13.6% (inactive)
Cc1cc(C(=O)NCCCN2CCOCC2)n(-c2ccccc2)n1	624	3.3% (inactive)	-11.9% (inactive)	92.5	-29.6% (inactive)	115	-0.519 (inactive)	-2.1e-05 (inactive)	0.00682 (inactive)	9.1% (inactive)	24.9% (inactive)
O=C(CN1CCN(c2ccccn2)CC1)N1c2ccccc2CCc2ccccc21	568	3.3% (inactive)	-0.5% (inactive)	103	46.8% (inactive)	99.5	-0.341 (inactive)	-5.2e-05 (inactive)	0.0046 (inactive)	13% (inactive)	15.9% (inactive)
O=C(Nc1ccc(N2CCCC2)cc1)c1cccc(F)c1	694	1.6% (inactive)	24.1% (inactive)	94.5	-83.5% (inactive)	148	-0.436 (inactive)	7e-06 (inactive)	0.0066 (inactive)	11.4% (inactive)	-67.8% (inactive)
Cc1ccc(C)c2[nH]c(=O)c(CCNC(=O)CC(C)(C)C)cc12	650	-5.3% (inactive)	33.1% (inactive)	63.8	16.6% (inactive)	90.8	-0.557 (inactive)	-5.3e-05 (inactive)	0.00614 (inactive)	4.63% (inactive)	16.5% (inactive)
CC(=O)NC(Cc1c[nH]c2ccccc12)C(=O)OCC(=O)Nc1cc(C)on1 (stereo unspecified)	505	9.6% (inactive)	0.7% (inactive)	110	-0.6% (inactive)	97.6	-0.376 (inactive)	1.5e-05 (inactive)	0.00598 (inactive)	-5.34% (inactive)	8.03% (inactive)
Cc1nc2sc(C(c3cccc(F)c3)N3CCCCC3)c(O)n2n1 (stereo unspecified)	223	-2.8% (inactive)	-5.5% (inactive)	95.8	-5.7% (inactive)	120	-0.538 (inactive)	7.3e-06 (inactive)	0.00555 (inactive)	1.92% (inactive)	19.2% (inactive)
COC(=O)c1ccccc1NS(=O)(=O)c1ccc(F)cc1	609	2.4% (inactive)	-3% (inactive)	99.4	-22.1% (inactive)	114	-0.523 (inactive)	-3.8e-05 (inactive)	0.00602 (inactive)	9.83% (inactive)	17.7% (inactive)
CCCC(=O)Nc1nnc(Sc2ccc(N(C)C)cc2)s1	671	4.8% (inactive)	-9.6% (inactive)	96.4	-15.5% (inactive)	97.6	-0.466 (inactive)	-2.9e-05 (inactive)	0.00582 (inactive)	-1.24% (inactive)	-10.3% (inactive)
CC(=O)Nc1ccc(OCC(O)Cn2nc(C)nc2C)cc1 (stereo unspecified)	357	1.5% (inactive)	-13.4% (inactive)	95.7	-160% (inactive)	120	-0.267 (inactive)	-1.1e-05 (inactive)	0.00761 (inactive)	7.41% (inactive)	23.2% (inactive)
c1ccc(-c2cnc(CSc3ncnc4sccc34)o2)cc1	308	2.9% (inactive)	27.8% (inactive)	86.4	-7.2% (inactive)	109	-0.272 (inactive)	-1.7e-05 (inactive)	0.00879 (inactive)	-9.6% (inactive)	-51.1% (inactive)
Oc1ccc2cccnc2c1	719	-12.9% (inactive)	-15.8% (inactive)	100	-44.3% (inactive)	118	-0.12 (active)	2.2e-05 (inactive)	0.00432 (inactive)	-2.36% (inactive)	0.747% (inactive)
Cn1cc(-c2nc3ccccc3[nH]2)c2ccccc21	250	2.1% (inactive)	33.7% (inactive)	82.6	55.1% (inactive)	83.3	-0.416 (inactive)	-6e-05 (inactive)	0.00369 (inactive)	-9.53% (inactive)	-51.2% (inactive)
Cc1ccccc1-n1c(Cn2c(=O)sc3ccccc32)nnc1SCC(N)=O	542	4.5% (inactive)	4.1% (inactive)	110	-28.8% (inactive)	111	-0.518 (inactive)	-3.8e-05 (inactive)	0.00845 (inactive)	16.4% (inactive)	25.2% (inactive)
CCOc1ccc(C2CC(c3cccc(C)c3)n3ncnc3N2)cc1 (stereo unspecified)	666	0.3% (inactive)	-18.7% (inactive)	90.6	-13.6% (inactive)	109	-0.622 (inactive)	1.7e-06 (inactive)	0.0075 (inactive)	-8.73% (inactive)	10.7% (inactive)
NC(=O)c1cccc2c1C(=O)N(C1CCCCC1)C2	836	-0.6% (inactive)	-14.1% (inactive)	91.2	-26.1% (inactive)	117	-0.569 (inactive)	-1.8e-05 (inactive)	0.00605 (inactive)	5.66% (inactive)	24.7% (inactive)
Cc1ccc(N2C(=O)c3ccccc3C2Nc2cccnc2)nc1 (stereo unspecified)	513	-7.7% (inactive)	2.4% (inactive)	92.8	-91.7% (inactive)	138	-0.585 (inactive)	2e-05 (inactive)	0.0064 (inactive)	-2.85% (inactive)	4.9% (inactive)
c1cn2cc(CSC3CCCCC3)nc2s1	641	11% (inactive)	12.1% (inactive)	107	-53.3% (inactive)	140	-0.585 (inactive)	-4.6e-05 (inactive)	0.00605 (inactive)	-32.1% (inactive)	-53% (inactive)
O=C(O)C1CCCN1S(=O)(=O)c1ccc2ccccc2c1 (stereo unspecified)	609	-3.4% (inactive)	-2.3% (inactive)	89.5	-83.6% (inactive)	106	-0.627 (inactive)	-2e-06 (inactive)	0.00297 (inactive)	-1.98% (inactive)	-11.3% (inactive)
C=CCSc1n[nH]c(-c2ccc(OC)cc2)n1	244	17.3% (inactive)	-8.3% (inactive)	89.5	-73.2% (inactive)	103	-0.417 (inactive)	-9.3e-05 (inactive)	0.00611 (inactive)	-90.7% (inactive)	-168% (inactive)
CCOc1ccc(NCc2nnc(SCC(=O)Nc3cc(C)on3)n2-c2ccccc2OC)cc1	325	-9.3% (inactive)	-6.4% (inactive)	101	41.6% (inactive)	107	-0.452 (inactive)	-2.8e-05 (inactive)	0.00835 (inactive)	20.4% (inactive)	30.4% (inactive)

From PubChem BioAssay
